Bioassay records (PubChem)
Rab9 prom act – Rab9 promoter activation; Huh7 Rab9 promoter-luciferase reporter, luminescence, 24 h; Potency, µM (top dose mostly 9.22 µM), for inactives: at the highest dose activation, negative = inhibition, actives largely listed as activators; 2.8% of 320,000 active; further: % of control where 0% means no effect; nearly all actives have a fitted effect of over 60% in size
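Huh7 cells stably carrying Rab9 promoter–luciferase reporter, plated 1500 cells/well, compound added after 2 h and incubated 24 h at 37 °C; luciferase luminescence then read after 10 min with detection reagent.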
FLuc counter – firefly luciferase modulation, counter-screen for miR-21 project; 6.9% of 360,000 active; purified FLuc, Km substrates, luminescence inhibition; AID 588342; Potency, µM (top dose mostly 57.5 µM), for inactives: top-dose activity change, negative = inhibition, usual class: inhibitors; P08659;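 further: plate controls were vehicle for no effect and reference inhibitor for full effect; nearly all actives have a fitted effect of over 55% in size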
Target sequence (P08659 whole entry, looked up): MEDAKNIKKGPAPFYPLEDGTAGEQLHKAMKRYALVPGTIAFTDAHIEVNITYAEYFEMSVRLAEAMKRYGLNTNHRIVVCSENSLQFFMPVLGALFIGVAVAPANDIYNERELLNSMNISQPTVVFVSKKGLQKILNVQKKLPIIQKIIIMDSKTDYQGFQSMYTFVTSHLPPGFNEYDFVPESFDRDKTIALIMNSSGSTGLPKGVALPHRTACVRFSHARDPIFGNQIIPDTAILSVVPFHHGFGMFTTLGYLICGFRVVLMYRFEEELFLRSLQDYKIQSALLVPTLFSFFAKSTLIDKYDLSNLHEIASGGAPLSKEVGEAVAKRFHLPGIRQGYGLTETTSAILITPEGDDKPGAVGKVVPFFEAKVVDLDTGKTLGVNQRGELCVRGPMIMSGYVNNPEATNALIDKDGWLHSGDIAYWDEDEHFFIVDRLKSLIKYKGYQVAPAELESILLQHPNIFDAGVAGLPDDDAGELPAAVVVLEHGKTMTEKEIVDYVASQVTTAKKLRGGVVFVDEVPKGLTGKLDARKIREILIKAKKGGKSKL
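Purified P. pyralis luciferase, 10 nM final, with Km-level 10 uM D-luciferin and 10 uM ATP in 50 mM Tris acetate pH 7.5, 10 mM Mg acetate, 0.01% Tween-20, 0.05% BSA; 6-point qHTS titration about 60 µM downward; luminescence read.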
ELG1 genotoxic – induces genotoxicity in HEK293T cells with luciferase-tagged ELG1. HEK293T ELG1-luciferase reporter, luminescence, 16 h. AID 504466. Potency, µM (doses to about 46 µM), for inactives: at the top dose activity change, positive = activation, usual class: activators. 1.3% of 330,000 active; further: % of control where 0% means no effect; nearly all actives have a fitted effect of over 60% in size
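Reporter readout depends on ELG1 protein level, which increases with genetic stress. After 16 hr compound exposure at 37 °C, luciferase activity was quantified using ONE-Glo.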
NPC1 promoter act – activates the NPC1 promoter; Huh7 NPC1 promoter luciferase reporter, 24 h; Potency, µM (doses to about 9.22 µM), for the others: top-dose activation, actives largely listed as activators; 2.4% of 320,000 active; further: % of control where 0% means no effect; nearly all actives have a fitted effect of over 60% in size
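Stably transfected Huh7 (NPC1 promoter→luciferase), 1500 cells/well in Opti-MEM + 10% FBS, 2 h settle, then compound 24 h at 37 °C. Luminescence after 10 min with Amplite reagent.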
SMN2 splice up – increases expression of the SMN2 splice variant | HEK293 SMN2-luciferase splicing reporter, luminescence, 30-36 h | Potency, µM (doses to about 46.1 µM), for inactives: at the top dose activity change, positive = activation, actives largely listed as activators | 2.8% of 210,000 active | AID 1458; further: % of control where 0% means no effect; nearly all actives have a fitted effect of over 55% in size
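HEK293 cells carry an SMN2 […]–luciferase reporter in which exon 7 inclusion puts luciferase in frame. Cells were plated 10-12 h before compound addition, then incubated 30-36 h at 37C. ONE-Glo luminescence was read; sodium butyrate at 4.5 mM final served as control.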
An asterisk follows results filed as active; ? = inconclusive; . = no result shown; ! = not active in a repeat. Shown are actives, neighbours in structure and some others; about 7.5% of the full set was active somewhere. The call rests on the fitted dose curve; in most records, active means well fitted curve in the direction sought with a large enough effect; inconclusive means small, poorly fitted or top-dose-only effect, or another doubt; inactive means no such curve, though single readings can be large; an effect the other way counts as inactive or inconclusive. Potency means the concentration at half of the fitted maximal effect.

SMILES | Rab9 prom act | FLuc counter | ELG1 genotoxic | NPC1 promoter act | SMN2 splice up
COc1ccc(Cl)cc1NC(=O)CN(C)C(C)C(=O)NCC1CCCCC1 (centres undefined) | -4.3% | 4.0% | -3.3% | -2.3% | -17.2%
Cc1c(Cl)cccc1NC(=O)COC(=O)Cc1ccsc1 | -6.1% | 1.5% | 2.7% | -2.7% | .
O=C(/C=C/c1ccc(O)cc1)c1ccc(NC2=C(N3CCCCC3)C(=O)c3ccccc3C2=O)cc1 | -29.2% | 7.57µM* | -5.7% | -34.9% | -98.8%
COc1ccccc1C(=O)O/N=C(\N)c1ccccc1Cl | ? | ? | ? | 4.0% | 22.4µM*
O=C(c1ccc(CNS(=O)(=O)c2cccc(Cl)c2)cc1)N1CCCC1 | -1.5% | 1.6% | -7.7% | -0.4% | -36.8%
O=C(CSc1nnc(-c2ccccc2)n1-c1ccccc1)c1ccc[nH]1 | 1.7% | -2.4% | 3.6% | -2.3% | .
COc1cccc(OC)c1CC1SC(=O)NC1=O (centres undefined) | 13.8% | -15.7% | 3.5% | 7.3% | -16.0%
COc1cccc(-c2noc(C3CC(=O)N(c4ccc(F)cc4)C3)n2)c1OC (centres undefined) | . | 5.2% | . | . | .
Cn1c(=O)n(CCOc2ccccc2Cl)c2ccccc21 | 4.47µM* | 23.9µM* | ? | ? | ?
Cc1ccccc1OCC(=O)Nc1cccc(N(C)S(C)(=O)=O)c1 | 18.7% | ? | 3.8% | 12.9% | 22.7%
O=c1c(-c2nc3ccccc3s2)cccn1Cc1ccc(Cl)cc1 | ? | 13.5µM* | ? | 22.2% | -20.0%
Cc1ccc(-c2cc(C(=O)N/N=C/c3c(C)nn(-c4ccccc4)c3C)n[nH]2)s1 | -15.2% | 10.7µM* | -5.1% | -12.3% | -71.2%
COc1ccc(Nc2ncnc3c2cnn3-c2ccccc2)cc1OC | 5.6% | 4.3% | 7.8% | 0.8% | -12.2%
CCCCOc1ccc(C(=O)OCC(=O)c2c(N)n(C)c(=O)n(C)c2=O)cc1 | . | . | -2.7% | . | .
O=C(O)Cn1nc(N2CCN(c3ccc(F)cc3)CC2)ccc1=O | . | 0.1% | . | . | 4.6%
O=C(O)c1cccc(NC(=O)c2ccccc2NC(=O)c2ccccc2F)c1 | 13.4% | 10.7µM* | -0.2% | -2.3% | .
CN1/C(=C\C=O)C(C)(C)c2ccccc21 | -5.8% | -0.9% | -2.0% | -6.4% | -0.1%
COC(=O)c1sccc1NC(=O)C1C2C=CC(C2)C1C(=O)O (centres undefined) | -1.4% | 11.9% | 1.5% | -2.3% | -28.8%
C/C(=N\NC(=O)CSc1nc(C)[nH]c1[N+](=O)[O-])c1ccc(F)cc1 | ? | 15.1µM* | -5.6% | 24.4% | .
Cc1ccc(-c2n[nH]c(=O)c3ccccc23)cc1S(=O)(=O)N(C)C | -0.1% | -0.9% | 2.7% | -1.0% | .
O=C(COC(=O)c1cccc(S(=O)(=O)NCc2ccccc2)c1)c1ccc2c(c1)OCCO2 | -3.1% | 1.35µM* | -4.4% | -1.9% | -15.0%
NC(=O)c1ccccc1NC(=O)N1CCOCC1 | 0.2% | -0.5% | -0.9% | -0.6% | .
Cc1ccc(NC(=O)COC(=O)CNC(=O)C2CCCCC2)cc1S(=O)(=O)N(C)C | . | . | -3.4% | . | .
Cc1ccc(NC(=O)c2ccc(OC(=O)COc3ccc(Cl)cc3C)cc2)cc1 | 3.55µM* | ? | ? | 3.98µM* | 12.6µM*
O=C(Nc1ccc2oc(-c3ccncc3)nc2c1)c1ccco1 | 29.9% | ? | -5.9% | 19.8% | .
SMILES | Rab9 prom act | FLuc counter | ELG1 genotoxic | NPC1 promoter act | SMN2 splice up
Oc1ccccc1-c1nc(/C=C/c2ccccc2Cl)no1 | . | 0.19µM* | . | . | -1.7%
O=C(O)c1cc(-c2ccc3ccccc3n2)nc2ccccc12 | 2.82µM* | 0.601µM* | ? | ? | .
COc1cc2c(cc1OC)-c1nnc(C)n1C(C)(C)C2 | 1.9% | -1.1% | 1.0% | 0.9% | -8.4%
CCOc1ccccc1NC(=O)Cn1c(=O)n(CCCCC(=O)NCCCOC)c(=O)c2ccccc21 | . | -0.3% | . | . | 28.9%
Brc1ccc(N=Nc2ccc3ccccc3n2)cc1 | ? | 0.0213µM* | ? | ? | .
COc1ccc(C(=O)/C(=C\c2ccco2)N2C=CC=CC2=C(C#N)C#N)cc1 | -41.2% | -15.1% | -7.9% | -29.1% | -66.7%
O=C(c1cc(-c2ccc(O)cc2)on1)N1CCCC1 | 0.398µM* | 6.01µM* | 4.61µM* | 0.447µM* | .
